PubChem BioAssay (NCATS)
Inconclusive results are not listed. Entries that show only a call come without a potency. The source made the active and inactive calls. Unless noted, the call rests on the fitted dose curve; in most records, active means well fitted curve in the direction sought with a large enough effect; inconclusive means small, poorly fitted or top-dose-only effect, or another doubt; inactive means no such curve, though single readings can be large; an effect the other way counts as inactive or inconclusive.

How the values were obtained:
[1] = target: Glucagon-like peptide 1 receptor (Homo sapiens) (UniProt P43220); test: qHTS of GLP-1 Receptor Agonists: LOPAC Validation (AID 624148);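 further: luminescence from a luciferase reporter switched on by cAMP; higher luminescence signal means agonism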
Glucagon-like peptide 1 receptor (Homo sapiens), sequence (P43220 whole entry, looked up): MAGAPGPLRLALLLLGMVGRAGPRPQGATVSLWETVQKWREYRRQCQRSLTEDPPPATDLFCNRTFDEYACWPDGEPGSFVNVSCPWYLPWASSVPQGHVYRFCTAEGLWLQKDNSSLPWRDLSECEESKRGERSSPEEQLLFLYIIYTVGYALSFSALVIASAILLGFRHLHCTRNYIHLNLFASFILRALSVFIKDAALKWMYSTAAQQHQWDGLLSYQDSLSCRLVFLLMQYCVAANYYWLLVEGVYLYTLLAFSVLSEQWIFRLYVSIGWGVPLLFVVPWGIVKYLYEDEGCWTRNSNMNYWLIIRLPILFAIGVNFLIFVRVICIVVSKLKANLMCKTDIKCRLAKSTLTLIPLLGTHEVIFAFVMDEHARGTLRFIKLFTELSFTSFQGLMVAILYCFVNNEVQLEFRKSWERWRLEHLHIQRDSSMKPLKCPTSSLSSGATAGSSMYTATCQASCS
Procedure, shortened: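 Agonism scored as increased luciferase luminescence driven by cAMP in HEK293 clones carrying GLP-1R. Cells settled 12 hours, received compound for 4-6 hr at 37 deg C, 5% CO2, and were read after 12 min detection reagent at RT.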

[2] = qHTS of Nrf2 Activators: LOPAC Validation (AID 624149)
Procedure, shortened: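 Luminescence read-out of ARE-luciferase activation: AREc32_Fluc cells treated with compounds for 24 hr at 37 deg C, then lysed with Steady-Glo for 30 min at room temperature before reading.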

[3] = HTS Assay for Allosteric Antagonists of the Human D2 Dopamine Receptor: Hit Validation in HTRF (AID 624455);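 further: stable D1 dopamine receptor cell line scored for blocking the D1 response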
Procedure, shortened: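 First, antagonism was screened by calcium flux in a force-coupled, inducible Hek293 Trex D2 line challenged with EC80 dopamine. Hits then went into an HTRF assay in cells stably expressing D1, testing inhibition of the D1 response.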

[4] = Cell Proliferation Assay against the TMD8 Cell Line (AID 651645); details: TMD8 DLBCL cell line proliferation/viability; at 46.1 µM (top of the series) unless noted;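 further: cells exposed to compound for 48 h before reading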
Procedure, shortened: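 Viability by CellTiter-Glo after 48 h compound exposure of 500 log-phase TMD8 cells per well (RPMI, 5% FBS). Percent activity scaled between DMSO (100%) and 9.2 uM final bortezomib (0%).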

[5] = Cell Proliferation Assay against the HBL1 Cell Line (AID 651646); details: HBL1 DLBCL cells; at 46.1 µM (top of the series) unless noted;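 further: cells exposed to compound for 48 h before reading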
Procedure, shortened: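 Luminescent ATP read-out (CellTiter-Glo) after 48 h compound exposure of HBL1 cells at 37 °C; percent activity was scaled between DMSO as 100% and 9.2 uM bortezomib (final) as 0%.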

[6] = target: Glutaminase kidney isoform, mitochondrial (Homo sapiens) (UniProt O94925); test: qHTS for Inhibitors of Glutaminase (GLS): LOPAC Validation (AID 624146);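 further: glutamate product detected by oxidase and peroxidase coupled Amplex red fluorescence gain; nearly all actives have a fitted effect of over 60% in size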
Glutaminase kidney isoform, mitochondrial (Homo sapiens), sequence (O94925 whole entry, looked up, canonical isoform): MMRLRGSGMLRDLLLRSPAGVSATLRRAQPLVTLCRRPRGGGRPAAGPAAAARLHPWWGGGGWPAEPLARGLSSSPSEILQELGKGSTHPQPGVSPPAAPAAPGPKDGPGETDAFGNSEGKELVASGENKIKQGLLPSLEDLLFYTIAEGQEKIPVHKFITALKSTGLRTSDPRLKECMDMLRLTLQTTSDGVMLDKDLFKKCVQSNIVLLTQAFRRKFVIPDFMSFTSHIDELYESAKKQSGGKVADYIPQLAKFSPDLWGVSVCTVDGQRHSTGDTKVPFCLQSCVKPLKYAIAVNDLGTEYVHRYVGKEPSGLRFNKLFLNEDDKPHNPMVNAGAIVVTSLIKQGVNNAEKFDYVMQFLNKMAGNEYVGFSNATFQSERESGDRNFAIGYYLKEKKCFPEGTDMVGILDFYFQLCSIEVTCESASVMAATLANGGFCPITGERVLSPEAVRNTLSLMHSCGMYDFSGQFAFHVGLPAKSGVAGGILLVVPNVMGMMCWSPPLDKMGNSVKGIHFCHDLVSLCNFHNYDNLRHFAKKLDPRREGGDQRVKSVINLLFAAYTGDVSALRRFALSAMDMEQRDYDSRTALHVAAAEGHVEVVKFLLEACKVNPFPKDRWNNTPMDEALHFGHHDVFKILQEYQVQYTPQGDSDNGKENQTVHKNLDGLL
Procedure, shortened: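 hKGA in 45 mM KH2PO4 (pH 8.2), 0.02% Tween-20 with compound, then 1mM L-Glutamine (stock as added) plus glutamate oxidase/HRP/Amplex red coupling mix. Fluorescence read initially and after 30 min at RT; signal change reflects glutamate formation.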

[7] = qHTS of Trypanosoma Brucei Inhibitors: LOPAC Validation (AID 624147)
Procedure, shortened: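 Readout: single end-point luminescence (Kinase-Glo Plus, 10 min). Reaction conditions were TbPYK/substrate plus 130 uM ADP, 45 min at RT, pH 7.2 TEA buffer. No-enzyme wells served as controls, and data were normalized before concentration-response fitting.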

[8] = Cytotoxicity counterscreen for NFkB agonists and antagonists (AID 624476);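 further: cells exposed to compound for 48 hours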
[9] = qHTS Assay for Identification of Small Molecule Agonists for NFkB Signaling Pathway. (AID 624478);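 further: compounds tested together with TNF alpha at its EC50 of 10 pM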
Procedure, shortened: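 ME-180 cervical carcinoma, stable NFkB-RE beta-lactamase reporter; 1000 cells/well, overnight attachment; cpd + TNF alpha 10 pM final, 5 h 37 C; LiveBLAzer 2 h RT; FRET 460/530 nm, ex 405 nm.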

[10] = qHTS Assay for Identification of Small Molecule Antagonists for NFkB Signaling Pathway. (AID 624479; calls by dose curve;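 further: pathway stimulated with TNF alpha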)

In the case of COC(=O)C1=C(C)NC(C)=C(C(=O)OC)C1c1ccccc1[N+](=O)[O-], the outcome [1] is reported as “inactive”, the outcome [2] is reported as “inactive” and the outcome [3] is reported as “inactive”.
For O=C1Nc2ccc(Cl)cc2[C@@](C#CC2CC2)(C(F)(F)F)O1, the viability (% of control) [4] was 3.1% [at 92.2 µM] and the viability, percent of control [5] was 2.9% [at 92.2 µM].
In the case of CN(C)CC[C@@H](c1ccc(Cl)cc1)c1ccccn1, the Potency [6] is reported as “inactive”, the outcome [7] is reported as “inactive” and the outcome [1] is reported as “inactive”. For the same compound, the outcome [2] was “inactive” and the outcome [3] was “inactive”.
For OCCN1CCN(CCCN2c3ccccc3Sc3ccc(Cl)cc32)CC1, the outcome [7] was “inactive”, the outcome [1] was “inactive” and the outcome [2] was “inactive”. The outcome [3] was “inactive”.
With CC1=C(/C=C/C(C)=C/C=C/C(C)=C/C(=O)O)C(C)(C)CCC1 the outcome [7] was “inactive”, the outcome [1] was “inactive” and the outcome [2] was “inactive”. The outcome [3] was “inactive”.
With CC(CN(C)C)CN1c2ccccc2CCc2ccccc21 (stereo not drawn) the Potency [6] was “inactive”, the outcome [7] was “inactive” and the outcome [1] was “inactive”. For the same compound, the outcome [2] was “inactive” and the outcome [3] was “inactive”.
For CC(=O)O[C@@]12CO[C@@H]1C[C@H](O)[C@@]1(C)C(=O)[C@H](O)C3=C(C)[C@@H](OC(=O)[C@H](O)[C@@H](NC(=O)OC(C)(C)C)c4ccccc4)C[C@@](O)([C@@H](OC(=O)c4ccccc4)[C@H]21)C3(C)C, the outcome [8] was “inactive”, the outcome [9] was “inactive” and the outcome [10] was “inactive”. The viability (% of control) [4] was 32.1% and the viability, percent of control [5] was 69%.
For CN(C)CCC=C1c2ccccc2CCc2ccccc21, the outcome [7] was “inactive”, the outcome [1] was “inactive” and the outcome [2] was “inactive”. For the same compound, the outcome [3] was “inactive”.
For NC(=O)c1ncn([C@@H]2O[C@H](CO)[C@@H](O)[C@H]2O)n1, the Potency [6] was “inactive”, the outcome [1] was “inactive” and the outcome [2] was “inactive”. The outcome [3] was “inactive”.
With CCN(CC)CCOC(=O)C1(C2CCCCC2)CCCCC1 the Potency [6] was “inactive”, the outcome [7] was “inactive” and the outcome [1] was “inactive”. The outcome [2] was “inactive” and the outcome [3] was “inactive”.
With C[C@]12CC[C@@H]3c4ccc(O)cc4CC[C@H]3[C@@H]1CCC2=O the Potency [6] was “inactive”, the outcome [7] was “inactive” and the outcome [1] was “inactive”. For the same compound, the outcome [2] was “inactive” and the outcome [3] was “inactive”.
For CC(C(O)c1ccc(O)cc1)N1CCC(Cc2ccccc2)CC1 (stereo not drawn), the Potency [6] was “inactive”, the outcome [7] was “inactive” and the outcome [1] was “inactive”. For the same compound, the outcome [2] was “inactive” and the outcome [3] was “inactive”.
With Nc1ncnc2c1ncn2[C@@H]1O[C@H](CO)[C@@H](O)[C@H]1O the Potency [6] was “inactive”, the outcome [7] was “inactive” and the outcome [1] was “inactive”. For the same compound, the outcome [2] was “inactive” and the outcome [3] was “inactive”.
With CN(C)CCCN1c2ccccc2CCc2ccccc21 the Potency [6] was “inactive” and the outcome [3] was “inactive”.
